Experimental data: PubChem BioAssay AID1159580 (chemical genetic matrix, 2015)
Screen size: about 5,500 compounds; about 2,000 (36%) were called active. About 18% were inconclusive and are not listed. This is one part of the list. A number with no mark means an inactive call. No stated cut-off is given here; in the data, active means normalized growth mostly below about 0.91 (no sharp cut-off); inconclusive means no clear call, values can overlap the other calls; inactive means mostly above about 0.92.

Assay: chemical genetic growth profiling, strain panel (AID 1159580);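 further: tested at 20 µM; growth read once vehicle control cultures reached saturation at 30 °C; 1 = growth at the plate median or of vehicle wells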
Details: growth OD

Question: Which results are given for `CC1=C2CCC3C(CC[C@]4(C)C(=O)CCC34)[C@@]2(C)CCC1=O` (some centres not stated)?
Answer: normalized growth (S. cerevisiae deletion strains, locus YJR075W, strain HOC1, stronger effect = lower value): 0.968; normalized growth (S. cerevisiae deletion strains, locus YKL009W, strain mrt4, stronger effect = lower value): 0.948; normalized growth (S. cerevisiae deletion strains, locus YKL068W, stronger effect = lower value): 0.985; normalized growth (S. cerevisiae deletion strains, locus YKL085W, strain MDH1 (second series), stronger effect = lower value): 0.983; normalized growth (S. cerevisiae deletion strains, locus YKL085W, strain MDH1, stronger effect = lower value): 0.983; normalized growth (S. cerevisiae deletion strains, locus YKL160W, strain elf1, stronger effect = lower value): 0.936; normalized growth (S. cerevisiae deletion strains, locus YKL190W, strain CNB1, stronger effect = lower value): 0.98; normalized growth (S. cerevisiae deletion strains, locus YKR001C, strain vps1, stronger effect = lower value): 0.9; normalized growth (S. cerevisiae deletion strains, locus YKR026C, strain gcn3, stronger effect = lower value): 0.998; normalized growth (S. cerevisiae deletion strains, locus YKR091W, strain srl3, stronger effect = lower value): 0.985; normalized growth (S. cerevisiae deletion strains, locus YLL001W, strain dnm1, stronger effect = lower value): 0.937; normalized growth (S. cerevisiae deletion strains, locus YLL026W, stronger effect = lower value): 0.994; normalized growth (S. cerevisiae deletion strains, locus YLL041C, strain sdh2, stronger effect = lower value): 0.984; normalized growth (S. cerevisiae deletion strains, locus YLR027C, strain aat2, stronger effect = lower value): 0.948; normalized growth (S. cerevisiae deletion strains, locus YLR039C, strain RIC1, stronger effect = lower value): 0.587 (active); normalized growth (S. cerevisiae deletion strains, locus YLR058C, strain SHM2, stronger effect = lower value): 0.976; normalized growth (S. cerevisiae deletion strains, locus YLR102C, strain apc9, stronger effect = lower value): 0.977; normalized growth (S. cerevisiae deletion strains, locus YLR113W, strain HOG1, stronger effect = lower value): 0.974; normalized growth (S. cerevisiae deletion strains, locus YLR221C, strain rsa3, stronger effect = lower value): 0.994; normalized growth (S. cerevisiae deletion strains, locus YLR258W, strain gsy2, stronger effect = lower value): 0.959; normalized growth (S. cerevisiae deletion strains, locus YLR262C, strain YPT6 (second series), stronger effect = lower value): 0.655 (active); normalized growth (S. cerevisiae deletion strains, locus YLR262C, strain YPT6, stronger effect = lower value): 0.613; normalized growth (S. cerevisiae deletion strains, locus YLR268W, strain sec22, stronger effect = lower value): 1.02; normalized growth (S. cerevisiae deletion strains, locus YLR320W, strain mms22, stronger effect = lower value): 0.94; normalized growth (S. cerevisiae deletion strains, locus YLR330W, strain CHS5, stronger effect = lower value): 0.982; normalized growth (S. cerevisiae deletion strains, locus YLR342W, strain FKS1 (second series), stronger effect = lower value): 0.811; normalized growth (S. cerevisiae deletion strains, locus YLR342W, strain FKS1, stronger effect = lower value): 0.951; normalized growth (S. cerevisiae deletion strains, locus YLR357W, strain rsc2, stronger effect = lower value): 1.01; normalized growth (S. cerevisiae deletion strains, locus YLR370C, strain arc18, stronger effect = lower value): 0.986; normalized growth (S. cerevisiae deletion strains, locus YLR371W, strain rom2, stronger effect = lower value): 0.983; normalized growth (S. cerevisiae deletion strains, locus YLR384C, strain iki3, stronger effect = lower value): 0.983; normalized growth (S. cerevisiae deletion strains, locus YLR418C, strain cdc73, stronger effect = lower value): 0.771 (active); normalized growth (S. cerevisiae deletion strains, locus YML016C, strain PPZ1, stronger effect = lower value): 0.965; normalized growth (S. cerevisiae deletion strains, locus YML032C, strain rad52, stronger effect = lower value): 0.966; normalized growth (S. cerevisiae deletion strains, locus YML120C, strain ndi1, stronger effect = lower value): 0.955; normalized growth (S. cerevisiae deletion strains, locus YML124C, strain tub3, stronger effect = lower value): 0.969; normalized growth (S. cerevisiae deletion strains, locus YMR058W, strain fet3, stronger effect = lower value): 0.976; normalized growth (S. cerevisiae deletion strains, locus YMR078C, strain ctf18, stronger effect = lower value): 0.953; normalized growth (S. cerevisiae deletion strains, locus YMR125W, strain sto1, stronger effect = lower value): 0.993; normalized growth (S. cerevisiae deletion strains, locus YMR129W, stronger effect = lower value): 0.993; normalized growth (S. cerevisiae deletion strains, locus YMR205C, strain PFK2, stronger effect = lower value): 0.9; normalized growth (S. cerevisiae deletion strains, locus YMR223W, strain ubp8, stronger effect = lower value): 0.9 (active); normalized growth (S. cerevisiae deletion strains, locus YMR231W, strain pep5, stronger effect = lower value): 0.976; normalized growth (S. cerevisiae deletion strains, locus YMR263W, strain SAP30, stronger effect = lower value): 0.971; normalized growth (S. cerevisiae deletion strains, locus YMR307W, strain GAS1, stronger effect = lower value): 0.759; normalized growth (S. cerevisiae deletion strains, locus YNL067W, strain RPL9B, stronger effect = lower value): 0.987; normalized growth (S. cerevisiae deletion strains, locus YNL071W, strain lat1, stronger effect = lower value): 0.863 (active); normalized growth (S. cerevisiae deletion strains, locus YNL128W, strain TEP1, stronger effect = lower value): 0.99; normalized growth (S. cerevisiae deletion strains, locus YNL153C, strain GIM3, stronger effect = lower value): 0.99; normalized growth (S. cerevisiae deletion strains, locus YNL183C, strain NPR1, stronger effect = lower value): 0.839; normalized growth (S. cerevisiae deletion strains, locus YNL209W, strain ssb2, stronger effect = lower value): 0.962; normalized growth (S. cerevisiae deletion strains, locus YNL233W, strain BNI4, stronger effect = lower value): 0.962; normalized growth (S. cerevisiae deletion strains, locus YNL248C, strain rpa49, stronger effect = lower value): 1.01; normalized growth (S. cerevisiae deletion strains, locus YNL250W, strain rad50, stronger effect = lower value): 0.951; normalized growth (S. cerevisiae deletion strains, locus YNL271C, strain bni1, stronger effect = lower value): 0.957; normalized growth (S. cerevisiae deletion strains, locus YNL298W, strain CLA4, stronger effect = lower value): 0.929; normalized growth (S. cerevisiae deletion strains, locus YNL307C, strain MCK1, stronger effect = lower value): 0.695 (active); normalized growth (S. cerevisiae deletion strains, locus YNL322C, strain KRE1 (second series), stronger effect = lower value): 0.986; normalized growth (S. cerevisiae deletion strains, locus YNL322C, strain KRE1, stronger effect = lower value): 0.983; normalized growth (S. cerevisiae deletion strains, locus YNR049C, strain mso1, stronger effect = lower value): 0.997; normalized growth (S. cerevisiae deletion strains, locus YNR052C, strain pop2, stronger effect = lower value): 0.89 (active); normalized growth (S. cerevisiae deletion strains, locus YOL006C, strain TOP1, stronger effect = lower value): 0.729; normalized growth (S. cerevisiae deletion strains, locus YOL012C, strain htz1): 1.08; normalized growth (S. cerevisiae deletion strains, locus YOL147C, strain pex11, stronger effect = lower value): 0.959; normalized growth (S. cerevisiae deletion strains, locus YOR001W, strain rrp6, stronger effect = lower value): 1.01; normalized growth (S. cerevisiae deletion strains, locus YOR061W, strain CKA2, stronger effect = lower value): 0.979; normalized growth (S. cerevisiae deletion strains, locus YOR069W, strain VPS5, stronger effect = lower value): 0.973; normalized growth (S. cerevisiae deletion strains, locus YOR070C, strain gyp1, stronger effect = lower value): 0.959; normalized growth (S. cerevisiae deletion strains, locus YOR080W, strain dia2, stronger effect = lower value): 0.995; normalized growth (S. cerevisiae deletion strains, locus YOR083W, strain WHI5, stronger effect = lower value): 0.915; normalized growth (S. cerevisiae deletion strains, locus YOR106W, strain vam3, stronger effect = lower value): 0.944; normalized growth (S. cerevisiae deletion strains, locus YOR136W, strain idh2, stronger effect = lower value): 0.961; normalized growth (S. cerevisiae deletion strains, locus YOR144C, strain elg1, stronger effect = lower value): 0.958; normalized growth (S. cerevisiae deletion strains, locus YOR184W, strain ser1, stronger effect = lower value): 0.719 (active); normalized growth (S. cerevisiae deletion strains, locus YOR231W, strain MKK1, stronger effect = lower value): 0.955; normalized growth (S. cerevisiae deletion strains, locus YOR265W, strain rbl2, stronger effect = lower value): 0.985; normalized growth (S. cerevisiae deletion strains, locus YOR270C, strain vph1, stronger effect = lower value): 0.844; normalized growth (S. cerevisiae deletion strains, locus YOR290C, strain snf2, stronger effect = lower value): 0.898; normalized growth (S. cerevisiae deletion strains, locus YOR316C, strain cot1, stronger effect = lower value): 0.98; normalized growth (S. cerevisiae deletion strains, locus YPL051W, strain arl3, stronger effect = lower value): 0.921; normalized growth (S. cerevisiae deletion strains, locus YPL055C, strain LGE1, stronger effect = lower value): 0.871; normalized growth (S. cerevisiae deletion strains, locus YPL078C, strain atp4, stronger effect = lower value): 0.887 (active); normalized growth (S. cerevisiae deletion strains, locus YPL106C, strain sse1, stronger effect = lower value): 1; normalized growth (S. cerevisiae deletion strains, locus YPL240C, strain hsp82, stronger effect = lower value): 0.987; normalized growth (S. cerevisiae deletion strains, locus YPL241C, strain CIN2, stronger effect = lower value): 0.986; normalized growth (S. cerevisiae deletion strains, locus YPL256C, strain CLN2, stronger effect = lower value): 0.927; normalized growth (S. cerevisiae deletion strains, locus YPR119W, strain clb2, stronger effect = lower value): 0.979; normalized growth (S. cerevisiae deletion strains, locus YPR141C, strain kar3, stronger effect = lower value): 0.951; normalized growth (S. cerevisiae deletion strains, locus YPR163C, strain tif3, stronger effect = lower value): 0.927; normalized growth (S. cerevisiae deletion strains, locus YPR167C, strain met16, stronger effect = lower value): 0.972; normalized growth (S. cerevisiae deletion strains, strain wtn01, stronger effect = lower value): 0.964; normalized growth (S. cerevisiae strains, strain wild type, stronger effect = lower value): 0.942
